Measured values taken from PubChem BioAssay.
Active and inactive are the calls of the source.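 The calls were made as follows, unless noted: active = NADPH fluorescence slope more negative than the mean of all samples by about 3 SD, 99.7% confidence; inactive = the rest.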

Experiments:
[1] = inhibitors of TNFa-induced NFkB p65 translocation, primary screen, imaging, HUVEC, MLSMR starter and 10KST1 sets (AID 438;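 active = inhibition above 20% together with a positive visual image hit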;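 also: compound added about 3h40 before a 20 min TNFalpha stimulation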;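 as to inhibition: signal is the nuclear over cytoplasmic p65 intensity ratio per well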); settings: HUVEC TNFa-induced p65 nuclear translocation; cell count: measured here: nuclei count (cytotoxicity indicator), at 2.08 µM; inhibition: at 2 µM, stronger effect = higher value, 0% TNFa-plus-vehicle, 100% no-TNFa wells
[2] = reduction of polyQ htt aggregates in cells – imaging, exon1htt(103Q)mCFP cells, high-content imaging, primary screen (AID 483;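 active = visual image review flags a hit and inhibition of aggregation exceeds 20%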;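 also: compound exposure lasted 3 days before fixation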;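 as to nuclei count: percent of the per-plate median nuclei count of sample wells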); settings: exon1htt(103Q)mCFP cell line, aggregate imaging, at 2 µM; inhibition of aggregation: stronger effect = higher value; nuclei count: measured here: cell count, toxicity
[3] = endothelial E-selectin expression blockers – imaging, HUVEC, immunofluorescence, MLSMR starter and 10KST1 sets, primary screen (AID 487;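 active = visually confirmed hit in the image check and inhibition above 20%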;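 as to inhibition: signal is fraction of cell area covered by stained E-selectin grains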;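 as to nuclei count: 100% = median nuclei count of all wells on the same plate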); settings: HUVEC TNFalpha-induced E-selectin immunofluorescence imaging, at 2 µM; inhibition: stronger effect = higher value; nuclei count: measured here: cell number, toxicity
[4] = target: Voltage-gated potassium channel subunit beta-2 (Rattus norvegicus) (UniProt P62483); assay: inhibitors of rat Kvbeta2 reductase activity – biochemical, NADPH fluorescence, primary screen (AID 622;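 active = fluorescence slope higher than the sample average by over 3 SD, cut at about -0.22 in these data, passing the limit was not always enough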;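 also: slope of raw intensity against log time taken from 70 to 1610 s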); settings: recombinant KvBeta, 4-cyanobenzaldehyde reduction, at 10 µM, stronger effect = higher value
[5] = target: Voltage-gated potassium channel subunit beta-2 (Rattus norvegicus) (UniProt P62483); assay: enhancers of rat Kvbeta2 NADPH turnover – biochemical, NADPH fluorescence, primary screen (AID 623); settings: Recombinant KvBeta, NADPH fluorescence decrease slope, 10 min; at 10 µM; stronger effect = lower value;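 also: fluorescence intensity change per second fitted from 20 to 320 s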
[6] = target: Alpha-2C adrenergic receptor (Homo sapiens) (UniProt P18825); assay: compounds altering alpha2C-coupled GIRK flux – cell-based, HEK293 alpha2C/GIRK1/2, thallium flux, primary screen (AID 624;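 active = fluorescence slope after compound addition differing from the mean of all screened samples at 99.7% confidence, in either direction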;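 also: slope of fluorescence ratio to pre-addition baseline per second over 15 to 24 s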); settings: thallium flux BTC fluorescence, at 10 µM, actives lie on both sides
[7] = blockers of RIG-like receptor reporter activation – cell-based, Sendai virus stimulus, luciferase, 10K MLSCN set, TLR/RLR signaling modifier project, primary screen (AID 602276;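 active = inhibition at or above 50% at 10 µM; inactive = inhibition below 50%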;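 also: firefly luciferase from ISG56 promoter only with Renilla not read in this screen; 0% = Sendai virus plus DMSO and 100% = medium plus DMSO without virus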); settings: HEK293 RL24 IRF3 luciferase reporter, at 10 µM, stronger effect = higher value
[8] = TLR3 IRF3 reporter activation blockers – cell-based, poly I:C stimulus, luciferase, 10K MLSCN set, primary screen (AID 602277;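 active = inhibition of the reporter signal at or above 50%; inactive = inhibition below 50%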); settings: HEK293-TLR3 RL24 IRF3 luciferase reporter, at 10 µM, stronger effect = higher value

Chain of Alpha-2C adrenergic receptor (Homo sapiens) (P18825 whole entry, looked up): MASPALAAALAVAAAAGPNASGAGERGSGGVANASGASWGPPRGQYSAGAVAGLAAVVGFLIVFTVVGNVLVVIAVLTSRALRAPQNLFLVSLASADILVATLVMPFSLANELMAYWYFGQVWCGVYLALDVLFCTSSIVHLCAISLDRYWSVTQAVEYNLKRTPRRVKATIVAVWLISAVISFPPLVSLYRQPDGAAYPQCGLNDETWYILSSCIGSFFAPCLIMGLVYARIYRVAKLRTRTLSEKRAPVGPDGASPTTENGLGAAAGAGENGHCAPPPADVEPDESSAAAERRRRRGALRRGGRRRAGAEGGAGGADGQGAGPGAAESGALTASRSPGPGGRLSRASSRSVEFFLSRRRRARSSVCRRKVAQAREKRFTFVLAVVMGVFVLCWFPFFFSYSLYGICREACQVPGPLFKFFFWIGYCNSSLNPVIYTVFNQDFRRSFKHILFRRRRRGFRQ
Chain of Voltage-gated potassium channel subunit beta-2 (Rattus norvegicus) (P62483 whole entry, looked up): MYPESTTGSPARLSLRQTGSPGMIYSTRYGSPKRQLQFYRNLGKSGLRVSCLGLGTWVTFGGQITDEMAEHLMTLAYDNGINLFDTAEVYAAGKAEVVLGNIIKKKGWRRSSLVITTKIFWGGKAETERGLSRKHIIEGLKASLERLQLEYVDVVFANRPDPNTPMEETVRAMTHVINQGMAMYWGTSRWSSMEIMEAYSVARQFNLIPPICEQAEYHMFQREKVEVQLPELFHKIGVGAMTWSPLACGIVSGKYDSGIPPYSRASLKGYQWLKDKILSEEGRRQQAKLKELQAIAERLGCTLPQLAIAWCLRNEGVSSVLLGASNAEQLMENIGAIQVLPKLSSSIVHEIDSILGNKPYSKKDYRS

Structure (SMILES) | cell count [1] | inhibition [1] | inhibition of aggregation [2] | nuclei count [2] | inhibition [3] | nuclei count [3] | fluorescence slope [4] | NADPH fluorescence slope [5] | slope [6] | inhibition [7] | inhibition [8]
CCOC(=O)c1c(C)[nH]c(C(=O)COC(=O)C2CC2C)c1C (stereo not drawn) | 378 | 0.3% (inactive) | -161% (inactive) | 1.8% | -20.9% (inactive) | 125% | -0.504 (inactive) | -5.4e-05 (inactive) | 0.00548 (inactive) | -45.3% (inactive) | -115% (inactive)
Nc1sccc1C(=O)c1ccc(Cl)cc1 | 403 | 0% (inactive) | 7.1% (inactive) | 92% | -146% (inactive) | 103% | -0.44 (inactive) | -2.6e-05 (inactive) | 0.00277 (inactive) | 2.24% (inactive) | 0.658% (inactive)
Cc1ccccc1NS(=O)(=O)c1cc(S(C)(=O)=O)ccc1Cl | 552 | 7.7% (inactive) | -3% (inactive) | 102% | -43.9% (inactive) | 119% | -0.436 (inactive) | 2.4e-05 (inactive) | 0.00562 (inactive) | -5.83% (inactive) | 4.63% (inactive)
Cc1ccc(C)c(NC(=O)CSc2nnc(-c3ccccc3)o2)c1 | 613 | -6% (inactive) | 18.9% (inactive) | 89.2% | -45.1% (inactive) | 104% | -0.543 (inactive) | 8.3e-06 (inactive) | 0.00712 (inactive) | 10% (inactive) | 29.3% (inactive)
CCOc1ccc(C2CC(c3cccc(C)c3)n3ncnc3N2)cc1 (stereo not drawn) | 666 | 0.3% (inactive) | -18.7% (inactive) | 90.6% | -13.6% (inactive) | 109% | -0.622 (inactive) | 1.7e-06 (inactive) | 0.0075 (inactive) | -8.73% (inactive) | 10.7% (inactive)
CCCCn1c(SCC(=O)N2CC(=O)Nc3ccccc32)nnc1-c1ccoc1C | 494 | -7.7% (inactive) | 15.6% (inactive) | 114% | -146% (inactive) | 174% | -0.534 (inactive) | -3.6e-05 (inactive) | 0.00478 (inactive) | 13.2% (inactive) | 19.3% (inactive)
Cc1cc(NCCN2CCCCC2)n2c(nc3ccccc32)c1C#N | 624 | -10.5% (inactive) | -3.2% (inactive) | 61.6% | -2% (inactive) | 134% | -0.526 (inactive) | -4.4e-05 (inactive) | 0.0039 (inactive) | 10.4% (inactive) | 21.6% (inactive)
Cc1ccc(C(=O)CSc2n[nH]c(-c3ccco3)n2)cc1C | 397 | 0.7% (inactive) | -8.3% (inactive) | 113% | 11.3% (inactive) | 106% | -0.479 (inactive) | 1.8e-05 (inactive) | 0.00302 (inactive) | 0.966% (inactive) | 10.8% (inactive)
Cc1ccnc(SCCn2c(N3CCCCC3)nc3c2c(=O)n(C)c(=O)n3C)n1 | 249 | 4.4% (inactive) | -9.4% (inactive) | 93.5% | -49.1% (inactive) | 107% | -0.319 (inactive) | 1.8e-05 (inactive) | 0.00339 (inactive) | 10.1% (inactive) | 36.5% (inactive)
CCOC(=O)N1CCC(Nc2ncnc3c2cnn3-c2ccc(C)cc2C)CC1 | 684 | -0.8% (inactive) | 6.9% (inactive) | 92.6% | -36.3% (inactive) | 124% | -0.529 (inactive) | -4.5e-05 (inactive) | 0.00533 (inactive) | 3.02% (inactive) | -54.1% (inactive)
COc1ccc(OCC(O)Cn2c(Br)nc3c2c(=O)[nH]c(=O)n3C)cc1 (stereo not drawn) | 221 | 2.4% (inactive) | 15.5% (inactive) | 74.9% | -39.9% (inactive) | 155% | -0.6 (inactive) | -3.5e-05 (inactive) | 0.00397 (inactive) | 35% (inactive) | 27.6% (inactive)
CC(C)n1c(NCc2c[nH]c3ccccc23)nc2ccccc21 | 489 | 1% (inactive) | 20.3% (inactive) | 54.6% | -5.1% (inactive) | 86.6% | -0.511 (inactive) | -4.3e-05 (inactive) | 0.00272 (inactive) | -4.81% (inactive) | -0.81% (inactive)
O=C1C(Cl)=C(N2CCOCC2)C(=O)N1CCc1ccccc1 | 373 | 2.8% (inactive) | -26.1% (inactive) | 97.1% | -20.9% (inactive) | 94.6% | -0.356 (inactive) | -8.5e-06 (inactive) | 0.0076 (inactive) | -18.6% (inactive) | -16.7% (inactive)
O=C1NC(Cc2c[nH]c3ccccc23)C(=O)N1CCOc1ccccc1 (stereo not drawn) | 674 | 4.9% (inactive) | 3.1% (inactive) | 120% | -14.9% (inactive) | 138% | -0.429 (inactive) | -4.2e-05 (inactive) | 0.00422 (inactive) | 13.6% (inactive) | 19.7% (inactive)
Cc1ccc(NC(=O)c2ccccc2O)cc1 | 631 | 12.1% (inactive) | 8% (inactive) | 91.3% | -203% (inactive) | 119% | -0.602 (inactive) | -5.6e-05 (inactive) | 0.00651 (inactive) | -61.1% (inactive) | -73.1% (inactive)
CC(=O)c1ccc(-c2nc3ccccc3n2C)o1 | 365 | 4.7% (inactive) | -13.2% (inactive) | 105% | -11.8% (inactive) | 108% | -0.0212 (active) | 5.6e-07 (inactive) | 0.00571 (inactive) | -22.8% (inactive) | -73.6% (inactive)
COc1ccc(S(=O)(=O)NCC(c2cccnc2)N2CCN(c3ccc(F)cc3)CC2)cc1C (stereo not drawn) | 234 | -19.1% (inactive) | -4.9% (inactive) | 56.8% | 19.6% (inactive) | 87.7% | -0.447 (inactive) | 1.7e-05 (inactive) | 0.00574 (inactive) | 13.6% (inactive) | 27.2% (inactive)
O=C(c1ccco1)N(Cc1cc2ccccc2[nH]c1=O)C1CCCCC1 | 312 | 4.8% (inactive) | -13.6% (inactive) | 114% | -42.1% (inactive) | 115% | -0.617 (inactive) | 2e-05 (inactive) | 0.00525 (inactive) | -3.39% (inactive) | 6.38% (inactive)
CC(C)(C)C1CCc2[nH]nc(C(=O)O)c2C1 (stereo not drawn) | 814 | -2.8% (inactive) | 0% (inactive) | 104% | 2% (inactive) | 121% | -0.607 (inactive) | 1.9e-05 (inactive) | 0.00808 (inactive) | 12.4% (inactive) | 16% (inactive)
COCCn1c(SCC(=O)Nc2cccc(OC)c2)nnc1-c1ccccc1 | 690 | 2.1% (inactive) | 6.3% (inactive) | 96.7% | -16% (inactive) | 117% | -0.492 (inactive) | -3.1e-05 (inactive) | 0.00579 (inactive) | -0.479% (inactive) | 19.1% (inactive)
CCOC(=O)N1CCC(NC(=O)c2ccc3c(c2)sc2nc(-c4cccc(OC)c4)cn23)CC1 | 415 | 8% (inactive) | 8.8% (inactive) | 93.6% | -3.7% (inactive) | 108% | -0.485 (inactive) | -2.7e-05 (inactive) | 0.00825 (inactive) | -22.7% (inactive) | -70.4% (inactive)
O=C(Nc1cccc(F)c1)C1C2C=CC3(CN(CCCN4CCOCC4)C(=O)C13)O2 (stereo not drawn) | 661 | -5.5% (inactive) | -27.1% (inactive) | 118% | -75.2% (inactive) | 116% | -0.548 (inactive) | -3.3e-05 (inactive) | 0.00626 (inactive) | -14.3% (inactive) | 12.3% (inactive)
Cc1cccc(N2CCN(C(=O)C3CCCN(S(=O)(=O)c4cnc[nH]4)C3)CC2C)c1 (stereo not drawn) | 387 | 1.7% (inactive) | -14% (inactive) | 107% | -11.9% (inactive) | 122% | -0.438 (inactive) | 1.5e-05 (inactive) | 0.00647 (inactive) | 6.53% (inactive) | 17.4% (inactive)
Cn1c(CNc2nc(-c3ccccc3)cs2)nnc1SCC(=O)N1CCc2ccccc21 | 628 | 11.1% (inactive) | 18.4% (inactive) | 91.5% | -65.9% (inactive) | 140% | -0.595 (inactive) | -3e-05 (inactive) | 0.00569 (inactive) | -7.07% (inactive) | 5.89% (inactive)
COc1ccc(C(=O)Nc2ccc(S(=O)(=O)NC(C)=O)cc2)cc1 | 568 | 2.4% (inactive) | 21.1% (inactive) | 92.1% | 9.3% (inactive) | 107% | -0.494 (inactive) | -2.4e-05 (inactive) | 0.00509 (inactive) | 10.3% (inactive) | 6.87% (inactive)
O=C(NCCCN1CCCC1=O)c1ccc2c(c1)NC(=O)C(N1CCOCC1)S2 (stereo not drawn) | 431 | 7.4% (inactive) | -20.6% (inactive) | 114% | -21.8% (inactive) | 116% | -0.615 (inactive) | -3.9e-05 (inactive) | 0.00374 (inactive) | 6.23% (inactive) | 15% (inactive)
COCC(=O)N(C)c1nnc(-c2ccccn2)s1 | 433 | 1.4% (inactive) | 16.5% (inactive) | 84.4% | -12.1% (inactive) | 107% | -0.167 (inactive) | -1.3e-05 (inactive) | 0.0059 (inactive) | -7.53% (inactive) | -17.6% (inactive)
CCNc1nc(N2CCOCC2)nc(N(c2ccccc2)c2ccccc2)n1 | 324 | 8.2% (inactive) | -29.1% (inactive) | 93.3% | -3.9% (inactive) | 101% | -0.388 (inactive) | -5.9e-05 (inactive) | 0.00355 (inactive) | 9.87% (inactive) | 28.5% (inactive)
